{"source": "PubChem BioAssay AID720706", "about": "(Broad Institute, 2013)", "note": "About 5,500 (1.6%) of roughly 350,000 compounds were called active.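 How the source made its calls: active means significant combined selectivity score with lowered wild-type GFP, culture density cut under 30%, mutant RFP and density less affected; inactive means any of these conditions unmet.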 For the sample, actives were picked, then their nearest neighbours and some compounds at random.", "data": [{"assay": "GFP drop in mixed WT/humanized-ribosome E. coli culture – GFP/RFP fluorescence, OD600, single point, bacterial rRNA inhibitor project, primary screen (AID 720706)", "conditions": "E. coli WT GFP vs humanized-ribosome RFP mutants, 24 h; GFP signal change (wild-type ribosome): stronger effect = lower value, DMSO median 0, no signal -100; OD600 change: measured here: OD600 growth, DMSO median 0, no signal -100; RFP signal change: measured here: RFP humanized mutant strains, DMSO median 0, no signal -100, concentration not given here", "units": {"OD600 change": "%", "RFP signal change": "%"}, "values": [{"smiles": "COc1ccc2c3c(n(C)c2c1)[C@@H](CO)N(C(=O)C1CC1)CC31CN(C(=O)C2CCOCC2)C1", "GFP signal change (wild-type ribosome)": "-0.396% (inactive)", "OD600 change": 5.66, "RFP signal change": -5.33}, {"smiles": "Cc1cccc(CNS(=O)(=O)c2ccc(-c3cnc(C4CC4)o3)cc2)c1", "GFP signal change (wild-type ribosome)": "-28.7% (active)", "OD600 change": -23, "RFP signal change": -6.22}, {"smiles": "Cc1ccccc1NC(=O)c1cc(S(=O)(=O)Nc2cccc(C(=O)O)c2)ccc1Cl", "GFP signal change (wild-type ribosome)": "9.89% (inactive)", "OD600 change": 8.39, "RFP signal change": -0.677}, {"smiles": "Cn1nc(-c2ccc(Cl)cc2)c2cc(C(=O)NCc3ccco3)sc21", "GFP signal change (wild-type ribosome)": "-29.9% (inactive)", "OD600 change": -25.9, "RFP signal change": -16.6}, {"smiles": "O=C(C[C@@H]1CC[C@H]2[C@@H](COC[C@@H](O)CN2C(=O)c2ccc3c(c2)OCO3)O1)NC1Cc2ccccc2C1", "GFP signal change (wild-type ribosome)": "1.47% (inactive)", "OD600 change": -6.88, "RFP signal change": -0.618}, {"smiles": "COc1ccc(CNS(=O)(=O)c2ccc(-c3cnc(C4CC4)o3)cc2)cc1", "GFP signal change (wild-type ribosome)": "-6.21% (inactive)", "OD600 change": -8.89, "RFP signal change": -0.493}, {"smiles": "O=C(CCC(=O)c1cccs1)NC1CCCCCC1", "GFP signal change (wild-type ribosome)": "13.3% (inactive)", "OD600 change": 16.6, "RFP signal change": 0.589}, {"smiles": "CN(CCOc1ccc(CC2SC(=O)NC2=O)cc1)c1ccccn1", "note": "(stereo not drawn)", "GFP signal change (wild-type ribosome)": "-18.5% (active)", "OD600 change": -19.1, "RFP signal change": 5.83}, {"smiles": "C[C@H](O)C#Cc1ccc([C@H]2[C@H](CO)N3CCCCN(C(=O)c4ccc(F)cc4)C[C@@H]23)cc1", "GFP signal change (wild-type ribosome)": "4.08% (inactive)", "OD600 change": 14.8, "RFP signal change": 0.514}, {"smiles": "Cc1cccc(NC(=O)Nc2ccc3c(c2)OCO3)n1", "GFP signal change (wild-type ribosome)": "0.76% (inactive)", "OD600 change": 7.09, "RFP signal change": -5.02}, {"smiles": "CSc1ccc(CNCCN2CCOCC2)cc1", "GFP signal change (wild-type ribosome)": "6.43% (inactive)", "OD600 change": 16.1, "RFP signal change": -0.625}, {"smiles": "CCOC(=O)CSC1=C(C#N)C(c2ccco2)C(C(=O)OCc2ccccc2)=C(C)N1", "note": "(stereo not drawn)", "GFP signal change (wild-type ribosome)": "-26.5% (active)", "OD600 change": -14.3, "RFP signal change": -3.21}, {"smiles": "COc1ccc2c3c([nH]c2c1)[C@H](CO)N(C(=O)CN1CCOCC1)CC31CN(C(C)=O)C1", "GFP signal change (wild-type ribosome)": "3.07% (inactive)", "OD600 change": 2.55, "RFP signal change": 0.589}, {"smiles": "CC(=O)Nc1ccc2c(c1)CC(=O)N(C)C[C@H](C)[C@H](CN(C)S(C)(=O)=O)O2", "GFP signal change (wild-type ribosome)": "0.68% (inactive)", "OD600 change": 1.91, "RFP signal change": 0.168}, {"smiles": "COc1cc(OC)c(OC)cc1CN1CCN(C(=O)c2cccc3ccccc23)CC1", "GFP signal change (wild-type ribosome)": "9.36% (inactive)", "OD600 change": 7.23, "RFP signal change": 0.512}, {"smiles": "Cc1nn(C)cc1C(=O)Nc1ccccc1Br", "GFP signal change (wild-type ribosome)": "1.8% (inactive)", "OD600 change": 6.79, "RFP signal change": -7.21}, {"smiles": "C[C@@H]1CCCCO[C@H](CN(C)C(=O)NC2CCCCC2)[C@H](C)CN([C@@H](C)CO)C(=O)c2cc(NC(=O)C3CCCCC3)ccc2O1", "GFP signal change (wild-type ribosome)": "-5.13% (inactive)", "OD600 change": -0.493, "RFP signal change": -3.14}, {"smiles": "FC(F)Oc1ccc(NC(=S)NCc2ccco2)cc1Cl", "GFP signal change (wild-type ribosome)": "-29.1% (active)", "OD600 change": -8.22, "RFP signal change": 5.68}, {"smiles": "C[C@@H]1CN([C@@H](C)CO)C(=O)c2cccc(N(C)C)c2O[C@@H]1CN(C)S(C)(=O)=O", "GFP signal change (wild-type ribosome)": "0.068% (inactive)", "OD600 change": 11.7, "RFP signal change": 1.6}, {"smiles": "COc1ccc2oc(C(=O)NCC(Cc3ccccc3)N(C)C)c(C)c2c1", "note": "(stereo not drawn)", "GFP signal change (wild-type ribosome)": "0.609% (inactive)", "OD600 change": -7.21, "RFP signal change": 3.26}, {"smiles": "CC(C)C#Cc1ccc2c(c1)O[C@@H](CN(C)C(=O)CN(C)C)[C@@H](C)CN([C@H](C)CO)S2(=O)=O", "GFP signal change (wild-type ribosome)": "2.76% (inactive)", "OD600 change": 1.18, "RFP signal change": -1.07}, {"smiles": "CC1CC2=C(CC1/C=N/NC(N)=S)C(C)(C)CCC2", "note": "(stereo not drawn)", "GFP signal change (wild-type ribosome)": "-18.2% (active)", "OD600 change": 0.8, "RFP signal change": -0.09}, {"smiles": "COCC(=O)N(C)C[C@H]1[C@@H](c2ccccc2)[C@H](CO)N1C(=O)Cc1ccncc1", "GFP signal change (wild-type ribosome)": "4.17% (inactive)", "OD600 change": 8.74, "RFP signal change": 0.341}, {"smiles": "O=C(Nc1ccccc1)Oc1cccc2cccnc12", "GFP signal change (wild-type ribosome)": "7.63% (inactive)", "OD600 change": 14.2, "RFP signal change": 1.55}, {"smiles": "CCN(c1cccc(C)c1)S(=O)(=O)c1ccc(-c2coc(C)n2)cc1", "GFP signal change (wild-type ribosome)": "-9.48% (inactive)", "OD600 change": -35, "RFP signal change": -6.13}, {"smiles": "COc1ccccc1C(=O)NCCn1cc(SCC(=O)NCc2ccco2)c2ccccc21", "GFP signal change (wild-type ribosome)": "-24.1% (active)", "OD600 change": -15.6, "RFP signal change": 1.51}, {"smiles": "COc1ccc2c3c([nH]c2c1)[C@@H](CO)N(Cc1ccccc1OC)CC31CCN(C)CC1", "GFP signal change (wild-type ribosome)": "-0.945% (inactive)", "OD600 change": 0.435, "RFP signal change": 0.881}, {"smiles": "S=C(NNC(=S)NC1CC2C=CC1C2)NC1CC2C=CC1C2", "note": "(stereo not drawn)", "GFP signal change (wild-type ribosome)": "-47.5% (active)", "OD600 change": -15.1, "RFP signal change": -13.4}, {"smiles": "COc1cc(C(=O)NCC(=O)N2CC=C(c3ccccc3)CC2)cc(OC)c1OC", "GFP signal change (wild-type ribosome)": "-28.4% (active)", "OD600 change": -22, "RFP signal change": 0.011}, {"smiles": "N#C[C@H]1[C@H](c2ccccc2-c2ccc(F)cc2)[C@H](CO)N1C(=O)Cc1ccncc1", "GFP signal change (wild-type ribosome)": "-3.78% (inactive)", "OD600 change": 7.17, "RFP signal change": -0.986}, {"smiles": "C[C@H]1CN([C@@H](C)CO)C(=O)c2cc(NS(C)(=O)=O)ccc2O[C@@H]1CN(C)S(=O)(=O)c1ccc(Cl)cc1", "GFP signal change (wild-type ribosome)": "2.05% (inactive)", "OD600 change": 0.615, "RFP signal change": 0.846}]}]}
